Test results as given in PubChem BioAssay AID1053197 (The Scripps Research Institute Molecular Screening Center, 2014).
Hit rate of the full screen: of about 370,000 compounds, about 2,600 (0.7%) were called active. What follows is part of a selection rich in actives, with near analogues and random picks from the rest. A number with no mark means an inactive call.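 How the source made its calls: active means inhibition above a cutoff: mean of compounds within the control limits plus 3 SD of those (cut at about 17% in these data); inactive means the rest.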

target: Sialate O-acetylesterase (Homo sapiens) (UniProt Q9HAT2); experiment: human SIAE inhibitors, primary screen, biochemical, fluorescence polarization, FP-Rh probe, 1536-well HTS (AID 1053197); settings: SIAE FP-Rh probe binding, at 9.66 µM, active compounds read high;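 further: 0% = plate median of compound wells and 100% = probe without SIAE protein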
Sequence (Q9HAT2 whole entry, looked up): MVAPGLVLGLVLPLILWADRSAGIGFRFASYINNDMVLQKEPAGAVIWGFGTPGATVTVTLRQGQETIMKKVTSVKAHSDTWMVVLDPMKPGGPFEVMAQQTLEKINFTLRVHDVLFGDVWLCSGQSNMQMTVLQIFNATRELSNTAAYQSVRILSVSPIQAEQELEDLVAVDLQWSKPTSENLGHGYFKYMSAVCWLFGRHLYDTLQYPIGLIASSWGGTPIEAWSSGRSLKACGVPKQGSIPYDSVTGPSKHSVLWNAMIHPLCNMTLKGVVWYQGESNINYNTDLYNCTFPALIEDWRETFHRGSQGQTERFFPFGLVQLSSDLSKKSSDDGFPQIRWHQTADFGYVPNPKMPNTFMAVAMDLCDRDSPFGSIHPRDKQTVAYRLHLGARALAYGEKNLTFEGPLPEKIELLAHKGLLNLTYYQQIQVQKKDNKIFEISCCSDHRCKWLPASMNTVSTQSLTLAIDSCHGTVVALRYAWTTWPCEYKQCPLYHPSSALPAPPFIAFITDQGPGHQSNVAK

Row | SMILES | inhibition
1 | COc1ccc(C2C3=C(OC(C)=O)c4ccccc4C3=Nc3c2c(=O)n(C)c(=O)n3C)cc1 (stereo unspecified) | 1.68%
2 | C[C@@H]1CN([C@@H](C)CO)C(=O)c2cccc(NC(=O)Nc3cccc4ccccc34)c2O[C@H]1CN(C)S(=O)(=O)c1ccccc1F | -1.21%
3 | COP(=O)(O)CNC(=O)OCc1ccccc1 | 0.82%
4 | COC(=O)C1=C(NC(=O)C(C)(C)C)CCS1 | 17.4% (active)
5 | COc1ccc(Cc2nc3ccc(C(=O)N4CCC(N(C)C)C4)cc3o2)cc1 (stereo unspecified) | 18.5% (active)
6 | COC(=O)[C@H](C(C)C)N(CCc1cn(Cc2ccccc2)nn1)S(=O)(=O)c1ccc(F)cc1Br | 0.91%
7 | Cc1ccc(Cn2cc(CN3[C@@H](CC(C)C)COc4ccc(Cl)cc4S3(=O)=O)nn2)cc1 | 1.1%
8 | O=S1(=O)c2ccc(Br)cc2OC[C@@H](Cc2ccccc2)N1Cc1cn(Cc2ccco2)nn1 | -0.13%
9 | Nc1ncnc2c1ncn2[C@@H]1O[C@H](C(=O)N2CCCN(Cc3ccccc3F)CC2)[C@@H](O)[C@H]1O | -1.61%
10 | CCOc1ccc(Nc2nc(Cc3nnc(SCC(=O)NC4CCCC4)n3C)cs2)cc1 | 19.1% (active)
11 | COc1ccc(CCNc2ncnc3nc[nH]c23)cc1OC | 32.2% (active)
12 | O=C(O)Cc1sc(-c2ccccc2)nc1-c1cccs1 | 23.1% (active)
13 | COc1ccc(-n2c(SCC(=O)Nc3ccc4c(c3)OCCO4)nnc2-c2ccc(Cl)cc2)cc1 | 2.64%
14 | CCN(CC)C(=O)CC[C@H]1CC[C@]2(CCCN(Cc3ccc(Cl)cc3)C2)O1 | -1%
15 | CCCCC(CC)CNC(=O)C(=O)C1C(=O)Nc2ccccc21 (stereo unspecified) | 4.38%
16 | O=C(N/N=C1\CCSC1)c1cc(Cl)ccc1O | 8.12%
17 | CC1(C)C/C(=C(/C#N)C(N)=O)CCO1 | 17.1% (active)
18 | C=CCN1[C@H](CC(C)C)COc2cccc(N3CCCC3)c2S1(=O)=O | 6.71%
19 | C/C(=N\NC(=O)CNc1cccc2ccccc12)c1ccc(Br)s1 | -5.3%
20 | COc1cccc(N2CCN(CC(=O)N(C)Cc3ccc(F)cc3)CC2)c1 | 1.64%
21 | O=C(c1ccccc1)c1ccc(-c2ccccc2C(=O)NC2CCCCN(Cc3ccc(Cl)cc3)C2=O)cc1 (stereo unspecified) | 1.39%
22 | CNC(=S)N/N=C/c1ccc(OCc2ccccc2)c(Br)c1 | -1.33%
23 | Nn1c(SCC(=O)Nc2cccc3ccccc23)nnc1-c1cc(-c2ccc(F)cc2)n[nH]1 | -0.5%
24 | CSc1ccc(C=Nn2c(-c3ccc(F)cc3)n[nH]c2=S)cc1 | 2.39%
25 | Cc1ccnc(NS(=O)(=O)c2ccc(NC(=O)c3ccc(S(=O)(=O)N4CCOCC4)cc3)cc2)n1 | 21% (active)
26 | O=C(CSc1nc2sc3c(c2c(=O)n1-c1ccccc1)CCCC3)NN=Cc1ccc(OCc2ccccc2)cc1 | 8.02%
